Results on 25 compounds are retold here after PubChem BioAssay (Tox21).

Values without a mark were called inactive. Results filed as inconclusive are left out. Calls of active or inactive are those of the source. Unless noted, the call rests on the fitted dose curve; in most records, active means well fitted curve in the direction sought with a large enough effect in the repeat runs; inconclusive means weak or mixed curves; inactive means no such curve, though single readings can be large; an effect the other way counts as inactive or inconclusive.

A short description of test [1]: qHTS assay for small molecule agonists of the p53 signaling pathway (AID 651631; calls by dose curve; further: nearly all actives have a fitted effect of over 15% in size; further: potency means the concentration at half of the fitted maximal effect). Put shortly:
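We treat p53RE-bla HCT-116 cells with compounds for 16 h at 37 °C, add LiveBLAzer B/G FRET substrate for 2 h at room temperature, and measure fluorescence intensity.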

Test [2] in a line: qHTS assay for small molecules that induce genotoxicity in human embryonic kidney cells expressing luciferase-tagged ATAD5 (AID 651632). Further: nearly all actives have a fitted effect of over 15% in size. A digest of the protocol:
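HEK293T cells carrying luciferase-tagged ATAD5 were given compound or DMSO vehicle and incubated 16 hr at 37C, 5% CO2. Luciferase activity was read after 30 min at room temperature with Amplite; a rise signals genotoxic stress.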
(In general: qHTS replaces the single test concentration by a dilution series.)

The nature of test [3]: qHTS assay for small molecule agonists of the p53 signaling pathway - cell viability (AID 651633; calls by dose curve;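 further: p53RE-bla HCT reporter cells with a stable beta-lactamase p53 reporter; series mostly up to about 83 µM; nearly all actives have a fitted effect of over 30% in size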). A digest of the protocol:
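Viability counter-read: CellTiter-Glo luminescence (30 min, room temperature) in the same p53RE-bla plates. These plates had been exposed to compounds for 16 h at 37 C.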

A short description of test [4]: qHTS assay for small molecules that induce genotoxicity in human embryonic kidney cells expressing luciferase-tagged ATAD5 - cell viability (AID 651634; calls by dose curve; further: nearly all actives have a fitted effect of over 25% in size). A digest of the protocol:
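HEK293T cells carrying luciferase-tagged ATAD5, 2,000 cells/well, exposed to compound for 15.5 hr at 37C. Viability read as live-cell protease activity by CellTiter-Fluor fluorescence after 30 min at 37C.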

The nature of test [5]: qHTS assay for small molecule disruptors of the mitochondrial membrane potential - cell viability (AID 720634; calls by dose curve;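 further: human HepG2 liver cancer cells; series mostly up to about 83 µM; nearly all actives have a fitted effect of over 20% in size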). Put shortly: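 HepG2 cells, 2,000 per well, attached overnight, then treated 1 hr at 37 C, 5% CO2. Viability read as ATP by CellTiter-Glo luminescence after 30 min at room temperature. Read in the same wells as the m-MPI membrane-potential dye assay.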
The nature of test [6]: qHTS assay for small molecule disruptors of the mitochondrial membrane potential (AID 720635). Further: potency means the concentration at half of the fitted maximal effect. A digest of the protocol:
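Mitochondrial membrane potential tracked with Mito-MPS dye, red aggregates (ex 540/em 590 nm) against green monomers (ex 490/em 535 nm). Compound treatment 1 hr at 37C, dye 30 min in HepG2.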

The nature of test [7]: qHTS assay to test for compound auto fluorescence at 590 nm (red) in HepG2 cells (AID 720674). A digest of the protocol: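 We screened compounds on adherent HepG2 cells, incubating them for an hour at 37 C in 5% CO2 before reading emission at 590 nm under 540 nm excitation; values reflect equivalence to Rose Bengal sodium fluorescence.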
Test [8] is described as follows: qHTS assay to test for compound auto fluorescence at 535 nm (green) in HepG2 cells (AID 720675).
Test [9] in a line: qHTS assay to test for compound auto fluorescence at 460 nm (blue) in HEK293 cells (AID 720678). Put shortly: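 Auto fluorescence in the blue band was quantified as triamterene equivalency. HEK293 cells were seeded at 2,000/well, dosed after a 4-5 hr attachment, and kept overnight at 37C before the 405/460 nm reading.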
The nature of test [10]: qHTS assay to test for compound auto fluorescence at 590 nm (red) in HEK293 cells (AID 720679). Put shortly:
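Autofluorescence equivalency to Rose Bengal sodium, 540/590nm, in HEK293 cells exposed overnight to 23 nL compound per well.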
On the % scale 0 is the no-effect control and ±100 the full control effect.

For the compound `CC(C)(O)C(Cl)(Cl)Cl`, the Potency result in [1], in test [3], in [4], in test [5] and in test [6] was “inactive” throughout. The compound was classed as inactive in [2], in test [7], in test [8], in test [9] and in [10].

With `Cn1c(N)nc2c3cccnc3ccc21`, the Potency result in [1], in test [3], in test [4], in test [5] and in test [6] was “inactive” in each case. Also, the compound was called inactive in [2], in [7], in test [8], in test [9] and in [10].

`C=CCc1cc(OC)c2c(c1)OCO2`: the Potency result in [1], in test [3], in [4], in test [5] and in test [6] was “inactive” each time. Further, the result in [2], in test [7], in test [8] and in test [9] was inactive.

On to `CCCOc1nn(C(=O)NS(=O)(=O)c2ccccc2C(=O)OC)c(=O)n1C`, for which the Potency entry in test [1], in test [3], in [4], in test [5] and in test [6] was “inactive” throughout. Besides, the compound was classed as inactive in test [2], in test [7], in test [8], in test [9] and in test [10].

Take `C=CC1(C)OC(=O)N(c2cc(Cl)cc(Cl)c2)C1=O` (stereo unspecified): the Potency entry in test [1], in test [3], in test [4] and in [5] was “inactive” throughout. Also, the result in [2], in test [7], in [8], in test [9] and in test [10] was inactive. Besides, in test [6], the Potency was 54.5 µM (active).

For `CC(Cc1ccccc1)NCCn1cnc2c1c(=O)n(C)c(=O)n2C` (stereo unspecified), the Potency result in test [1], in test [3], in [4], in [5] and in [6] was “inactive” throughout. Also, the compound was classed as inactive in [2], in test [7], in test [8], in test [9] and in test [10].

Regarding `Cn1c(CCCC(=O)O)nc2cc(N(CCCl)CCCl)ccc21`, the Potency in [1] was 26.6 µM (active). In addition, the call in [2], in [7], in test [8] and in test [9] was inactive. In addition, the Potency result in test [3], in [4], in [5] and in [6] was “inactive” in each case.

Regarding `CC(C)[N+](C)(CCC(C(N)=O)(c1ccccc1)c1ccccc1)C(C)C`, the Potency entry in test [1], in test [3], in test [4], in test [5] and in test [6] was “inactive” each time. Also, the compound was classed as inactive in test [2]. Moreover, the fluorescence, relative to Rose Bengal in test [7] was -0.328% [at 18.6 µM]. Moreover, the fluorescence, % of fluorescein control in [8] was -0.0469% [at 18.6 µM]. In addition, the fluorescence, % of triamterene in [9] is 0.0132% [at 18.6 µM]. Further, the fluorescence, % of fluorescent control in test [10] was -0.12% [at 18.6 µM].

Turning to `O=C(Cl)OCc1ccccc1`, the Potency result in [1], in [3], in test [4], in [5] and in test [6] was “inactive” in each case. In addition, the call in test [2], in [7], in [8], in test [9] and in test [10] was inactive.

`CCCOC(=O)Cc1ccc(OCC(=O)N(CC)CC)c(OC)c1`: the Potency result in test [1], in test [3], in test [4], in test [5] and in test [6] was “inactive” in each case. Further, the result in test [2], in test [7], in test [8], in test [9] and in test [10] was inactive.

On to `CC1N=C(N)OC1c1ccccc1` (stereo unspecified), for which the Potency entry in [1], in [3], in test [4], in test [5] and in test [6] was “inactive” throughout. Further, the outcome in test [2], in test [7], in test [8], in test [9] and in test [10] was inactive.

As for `CCNc1nc(NCC)nc(SC)n1`, the Potency result in test [1], in test [3], in test [4], in test [5] and in test [6] was “inactive” each time. The call in test [2], in [7], in test [8], in [9] and in test [10] was inactive.

Turning to `CCCCCCCCSC(=O)Oc1cc(Cl)nnc1-c1ccccc1`, the Potency entry in [1], in [3], in test [4] and in test [5] was “inactive” each time. For the same compound, the call in test [2], in test [7], in [8], in test [9] and in test [10] was inactive. For the same compound, the Potency in test [6] was 30.6 µM (active).

Consider `Clc1nc(Cl)nc(Nc2ccccc2Cl)n1`, for which the Potency result in test [1], in test [3], in [4], in [5] and in [6] was “inactive” in each case. Also, the call in test [2], in [7], in test [8] and in test [9] was inactive.

Regarding `CC(=NC#N)N(C)Cc1ccc(Cl)nc1`, the Potency entry in [1], in [3], in [4] and in test [5] was “inactive” in each case. Further, the compound was classed as inactive in [2], in [7], in test [8], in test [9] and in [10].

On to `CCCCOC(C)=O`, for which the Potency entry in test [1], in test [3], in test [4], in [5] and in test [6] was “inactive” throughout. For the same compound, the call in test [2], in test [7], in test [8], in test [9] and in test [10] was inactive.

For `CCN(CCO)CCO`, the Potency result in test [1], in [3], in test [4] and in test [5] was “inactive” each time. The outcome in test [2], in test [7], in test [8], in test [9] and in test [10] was inactive.

For the compound `CC[C@H](N)c1ccccc1`, the Potency result in test [1], in test [3], in test [4] and in test [5] was “inactive” each time. The compound was classed as inactive in [2], in test [7], in test [8], in test [9] and in test [10].

Take `CCSC(=O)Cl`: the Potency result in test [1], in [3], in [4], in [5] and in test [6] was “inactive” in each case. Also, the compound was classed as inactive in [2], in test [7], in test [8], in test [9] and in [10].

On to `O=C(O)C(F)(F)C(F)(F)C(F)(F)C(F)(F)C(F)(F)C(F)(F)F`, for which the Potency entry in [1], in test [3], in [4] and in test [5] was “inactive” throughout. The call in test [2], in test [7], in test [8], in test [9] and in test [10] was inactive.

In the case of `CCOC(=O)C(SP(=S)(OC)OC)c1ccccc1` (stereo unspecified), the Potency result in test [1], in [3], in test [4] and in test [5] was “inactive” throughout. For the same compound, the result in [2], in test [7], in [8], in [9] and in [10] was inactive.

`OP(O)c1ccccc1`: the Potency result in test [1], in test [3], in test [4], in test [5] and in test [6] was “inactive” throughout. Besides, the call in test [2], in [7], in test [8], in test [9] and in [10] was inactive.

Turning to `C[C@H](CN1CCOCC1)C(C(=O)N1CCCC1)(c1ccccc1)c1ccccc1`, the Potency result in test [1], in test [3], in test [4] and in test [5] was “inactive” in each case. Moreover, the call in test [2], in test [7], in test [8], in test [9] and in [10] was inactive.

As to `CC(C)(C1CCC(O)CC1)C1CCC(O)CC1` (stereo unspecified), the Potency result in test [1], in [3], in [4] and in test [5] was “inactive” throughout. The compound was called inactive in [2], in test [7], in [8], in [9] and in test [10]. Moreover, the Potency in test [6] is 7.7 µM (active).

Turning to `COc1ccc2c(C(=O)c3ccc(Cl)cc3)c(C)n(CC(=O)O)c2c1`, the Potency entry in test [1], in test [3], in [4], in test [5] and in test [6] was “inactive” throughout. Also, the call in test [2], in test [7], in [8], in test [9] and in [10] was inactive.
